Source: PubChem BioAssay
IDE inh: human IDE inhibitors in live cells, primary screen, fluorescence polarization, HEK cells, FAbetaB substrate | 320,000 tested, 0.41% active | inhibition, % at 5.59 µM | Insulin-degrading enzyme (Homo sapiens), P14735 | AID 434962, 2010 | FAbetaB cleavage;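 active means percent inhibition above the average of all tested compounds plus 3 SD, set per screening campaign, cut at about 16% in these data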;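 further: IDE supplied by intact live HEK cells; FP after avidin binding of uncleaved biotin substrate so inhibition keeps polarization high; 0% = DMSO wells and 100% = 60 µM reference IDE inhibitor Ii1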
IDE cell activ: human IDE activators in live cells, primary screen, fluorescence polarization, HEK cells, FAbeta-B substrate. Insulin-degrading enzyme (Homo sapiens), P14735. FAbeta-B cleavage; 0% vehicle, 100% cell-free pure enzyme wells. activation, % at 5.96 µM. 340,000 tested, 0.073% active. AID 493087, 2011;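 active means activation above the mean of all tested compounds plus 3 SD, set per screening campaign, cut at about 17% in these data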
HNF4A DNA FP: change in binding of human HNF4A to DNA, primary screen, biochemical, fluorescence polarization, FITC-DNA; 1 h; activity change, % at 10 µM; Hepatocyte nuclear factor 4-alpha (Homo sapiens), P41235; 360,000 tested, 0.3% active; AID 1224865, 2016; in the data active means activity change above about 30%, passing the limit was not always enough
Target sequence (P41235 whole entry, looked up): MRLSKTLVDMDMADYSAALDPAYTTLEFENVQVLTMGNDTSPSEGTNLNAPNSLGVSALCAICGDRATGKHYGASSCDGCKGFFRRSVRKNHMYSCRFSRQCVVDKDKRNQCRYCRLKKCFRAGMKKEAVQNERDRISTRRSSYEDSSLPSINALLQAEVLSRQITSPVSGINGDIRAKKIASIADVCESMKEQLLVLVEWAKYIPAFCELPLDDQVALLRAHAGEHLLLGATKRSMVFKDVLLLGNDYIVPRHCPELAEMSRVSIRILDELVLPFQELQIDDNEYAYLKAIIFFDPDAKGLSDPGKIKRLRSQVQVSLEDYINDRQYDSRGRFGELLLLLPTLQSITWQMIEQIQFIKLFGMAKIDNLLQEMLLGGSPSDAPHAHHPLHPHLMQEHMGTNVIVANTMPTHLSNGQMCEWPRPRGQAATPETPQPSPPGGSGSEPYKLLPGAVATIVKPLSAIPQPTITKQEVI
TPT1 inhibitor: Candida albicans TPT1 enzyme inhibitors, primary screen, biochemical, fluorescence polarization; tRNA 2'-phosphotransferase TPT1 (Candida albicans SC5314); recombinant caTPT1, FP RNA substrate dephosphorylation; inhibition, % at 5 µM; 300,000 tested, 0.81% active; AID 1962, 2009;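 active means inhibition above the mean of all tested compounds plus 3 SD, set per screening campaign, cut at about 24% in these data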;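 further: plate controls were DMSO alone for no effect and ferristatin control at 100 nM for full effect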
CRFR2-BP ag: agonists of CRF-BP/CRF-R2 complex, primary screen, cell-based, HEK293, calcium dye fluorescence, uHTS | calcium dye fluorescence (FLIPR); percent of saturating CRF peptide response | activation, % at 13.2 µM | CRF-binding protein / CRF receptor 2 complex (human) | 350,000 tested, 0.46% active;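 active means activation of at least 50%, plus an integration ratio under a set limit after plate pattern correction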;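 further: plate controls were neutral control wells without compound for no effect and CRF at EC100 for full effect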
caTPT1 confirm: Candida albicans TPT1 inhibitors, confirmation, biochemical, fluorescence polarization, triplicate; shares compounds with TPT1 inhibitor; recombinant caTPT1, RNase T1 coupled; inhibition, % at 5 µM; 2,400 tested, 74% active;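 active means inhibition above the primary screen limit, the mean inhibition of all tested compounds plus 3 SD, cut at about 25% in these data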
RNase T1 counter: RNase T1 inhibitors, counter-screen for TPT1 inhibitor project, biochemical, fluorescence polarization. shares compounds with TPT1 inhibitor. RNase T1 cleavage, 1536-well. inhibition, % at 5 µM. 2,400 tested, 83% active. AID 2153, 2009;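 active means inhibition above the solvent-only control well mean plus 3 SD, limit set per screening run, cut at about 23% in these data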;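 further: plate controls were DMSO wells with enzyme for no effect and wells without RNase T1 for full effect; inhibitors block cleavage so intact labeled substrate keeps polarization high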
Target sequence (P00651 whole entry, looked up): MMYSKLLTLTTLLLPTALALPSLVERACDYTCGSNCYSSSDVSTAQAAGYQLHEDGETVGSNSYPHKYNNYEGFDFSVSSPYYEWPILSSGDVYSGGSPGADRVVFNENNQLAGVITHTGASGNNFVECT
Starred values were filed as active, the others as inactive; · = no result given; + = active, no number. The list is not random: actives were taken first. Their share in the collection is about 1.4%.

SMILES | IDE inh | IDE cell activ | HNF4A DNA FP | TPT1 inhibitor | CRFR2-BP ag | caTPT1 confirm | RNase T1 counter
CCOc1ccc(S(=O)(=O)N(CC(=O)N/N=C/c2ccc(-c3ccc([N+](=O)[O-])cc3)o2)c2ccccc2)cc1 | 3.3 | 2.7 | -9.8 | 38.6* | 4.1 | 39.3* | 52.0*
CC(C)(C)c1ccc(S(=O)(=O)NC(=O)C2(C)CCN2C(=O)CC2CCCCC2)cc1 (configuration not stated) | · | · | 2.8 | · | · | · | ·
O=S(=O)(c1ccc2ccccc2c1)N1CCc2ccccc21 | · | 5.2 | 1.4 | · | 0.1 | · | ·
Cc1ccc2nc(SCC(=O)Nc3ccc4sc(C)nc4c3)c(C#N)cc2c1 | -4.9 | 2.2 | 3.0 | 24.9* | -1.0 | 6.5 | 10.5
C=CCOc1ccc(C(c2c(C)n(C)n(-c3ccccc3)c2=O)c2c(C)n(C)n(-c3ccccc3)c2=O)cc1 | 6.3 | -0.8 | 3.7 | -2.2 | -3.1 | · | ·
C=CC[n+]1c(-c2ccc(OC)c(OC)c2)csc1NNC(=O)Nc1ccccc1 | 5.2 | -1.7 | 1.4 | 24.6* | 1.0 | 7.3 | 10.9
CCc1ccc(Cn2nnc(C(=O)Nc3cccc(C)c3)c2N)cc1 | 2.1 | 1.9 | -2.9 | -4.4 | 19.9 | · | ·
COc1cc([N+](=O)[O-])ccc1-c1ccc(/C=N/NC(N)=O)o1 | 2.8 | 2.8 | 86.7* | 51.2* | 22.8 | 58.3* | 67.9*
Cc1ccccc1-n1cc(C(=O)c2cc(Cl)ccc2O)cc(C#N)c1=O | 3.7 | -6.5 | 1.0 | 9.8 | -1.5 | · | ·
CCOC(=O)c1sc2ccccc2c1OC(=O)c1ccc(C)cc1 | -1.2 | -0.5 | -3.8 | -2.2 | 7.1 | · | ·
CN(C)c1ccc(/C=C(\NC(=O)c2ccccc2)C(=O)N/N=C/c2ccc(C(=O)O)cc2)cc1 | 13.5 | -4.8 | 4.2 | 33.3* | -0.8 | 19.7 | 29.4*
CN1CCc2c(sc(N)c2C(=O)c2ccc(Cl)cc2)C1 | -1.8 | -0.2 | 40.4* | 31.7* | 4.9 | 36.6* | 48.4*
Cc1nc(S/C(=C/c2ccc(-c3ccc(C(=O)O)cc3)o2)C(=O)O)n[nH]1 | -1.4 | 0.8 | 3.0 | 15.7 | 4.3 | · | ·
Cc1ccc(C)c(N2CCN(S(=O)(=O)c3cc4c(cc3Cl)NC(=O)CO4)CC2)c1 | -3.1 | 7.8 | 0.2 | 0.8 | 2.2 | · | ·
COc1ccc(N2CCN(C(=O)CCN3C(=S)NC(C)(C)CC3C)CC2)cc1 (configuration not stated) | -10.0 | -1.5 | -2.9 | 1.5 | 2.7 | · | ·
CC(C)C(C(=O)O)N1C(=O)/C(=C/C=C/c2ccco2)SC1=S (configuration not stated) | 0.1 | 1.6 | -24.2 | 82.7* | 3.8 | 88.0* | 64.0*
Cc1c(C(=O)N/N=C/c2ccc(O)c(Br)c2)sc(N)c1C#N | 10.3 | -1.2 | 23.4 | 27.1* | 0.5 | 16.6 | 23.8*
CCCC[C@H]1COCCS(=O)(=O)N1Cc1cccc([N+](=O)[O-])c1 | 6.1 | 5.5 | 0.7 | -2.0 | 0.1 | · | ·
O=C(C1CCCC1)N1CCCC(Nc2ccccc2)C1 (configuration not stated) | 2.8 | 8.2 | -1.5 | -7.3 | -1.2 | · | ·
CC(C)NC(=O)/C(C#N)=C\c1ccc(N(C)C)o1 | 5.9 | -23.8 | 188.4 | 153.3* | 27.8 | 177.4* | 169.6*
COC1=C/C(=C/c2c(N)n3c(nc2=O)sc2cc(S(C)(=O)=O)ccc23)C=CC1=O | 7.7 | -44.8 | 95.7* | 54.3* | 96.3* | 146.5* | 143.0*
NC(=O)c1cccc(CC(=O)c2ccccc2)c1 | -4.1 | 5.4 | 2.5 | 74.5* | -2.2 | 8.2 | 12.9
COc1ccccc1/C=C/C1=NC(=C\C=C/c2ccccc2)/C(=O)O1 | -5.9 | -0.1 | -5.8 | 73.5* | 22.6 | 119.1* | 122.4*
N#Cc1c(SCC(=O)Nc2nccs2)sc2c(O)cc(=O)[nH]c12 | -1.0 | 1.5 | -22.1 | 79.0* | 1.8 | 9.9 | 15.1
CC(C)CN1CCC(CN(C)Cc2nc(-c3cnccn3)no2)CC1 | -3.3 | 7.8 | 0.2 | 2.8 | -0.5 | · | ·
SMILES | IDE inh | IDE cell activ | HNF4A DNA FP | TPT1 inhibitor | CRFR2-BP ag | caTPT1 confirm | RNase T1 counter
CCOc1ccccc1OCCC(=O)N1CCN(S(=O)(=O)c2ccccc2[N+](=O)[O-])CC1 | 5.1 | 4.1 | -1.3 | · | -1.1 | · | ·
COc1ccc(C(=O)C2CCCN(C(=O)c3ccc4nccnc4c3)C2)c(C)c1 (configuration not stated) | 1.2 | -4.0 | -31.3 | -6.4 | -1.3 | · | ·
Cc1cccc(C)c1-n1c(C)cc(/C=N\Nc2ccc([N+](=O)[O-])cn2)c1C | 1.5 | 1.1 | 37.9 | 74.7* | 8.0 | 67.2* | 79.0*
N#C/C(=C/c1ccc(N2CCOCC2)o1)c1ccc(Br)cc1 | 10.0 | -42.0 | 111.9 | + | 15.7 | 170.7* | 159.4*
N#Cc1c(N)n(CCNC(=O)c2cccs2)c2nc3ccccc3nc12 | 2.2 | 1.2 | 5.4 | 62.9* | 1.8 | 44.7* | 59.1*
N#Cc1c(N)n(CCNC(=O)c2ccccc2)c2nc3ccccc3nc12 | 3.2 | -2.7 | 0.7 | 21.0 | 2.0 | · | ·
N#CCc1nc(C(c2ccccc2)c2ccccc2)no1 | 1.1 | -6.7 | 7.6 | 25.4* | -0.5 | 19.3 | 27.8*
O=S1(=O)[C@H]2C[C@H](CO)O[C@@]2(CO)CN1Cc1ccc(-c2ccc(F)cc2)cc1 | · | -0.2 | -0.4 | · | 4.6 | · | ·
CCOC(=O)C1=C(O)/C(=C/c2ccc(-c3ccccc3C(=O)O)o2)SC1=Nc1ccc(OC)cc1 | · | -0.2 | 19.3 | · | 7.0 | · | ·
CC(Oc1cccc(Cl)c1)C(=O)Nc1ccccc1N1CCCC1 (configuration not stated) | 3.2 | 2.3 | 5.3 | -0.5 | -0.5 | · | ·
Cc1ccc2c(c1)c1nc3ccccc3nc1n2C | -3.8 | 1.0 | -5.1 | -7.0 | 1.3 | · | ·
CCCN(CCC)c1ccc(/C=C/c2ccc3cc(OCC)ccc3n2)cc1 | 3.1 | -2.0 | 87.7 | 57.3* | 34.3 | 92.6* | 97.4*
O=C(C[n+]1cccc2ccccc21)c1ccc(NC(=O)c2ccccc2)cc1 | 4.0 | -3.9 | 7.6 | 39.5* | -3.6 | 28.0* | 41.1*
O=C(/C=C/c1ccc2ccccc2n1)c1cc(Br)ccc1O | 1.3 | -1.7 | 28.7 | 42.8* | 1.7 | 15.9 | 22.8*
CCOC(=O)C1C(=O)NC(SC)=C(C#N)C1c1ccccc1F (configuration not stated) | -6.7 | 3.4 | 2.4 | -5.0 | -2.6 | · | ·
Cc1ccc(S(=O)(=O)N2CCC(=O)N(C(COCc3cccc(C)c3)Cc3ccccc3)CC2)cc1 (configuration not stated) | -1.5 | 1.4 | 4.3 | 2.6 | 13.5 | · | ·
